Counter-ions that a name gives are not always drawn. ± gives the standard deviation of the averaged measurements.
Columns and labels:
ES2 = experiment: cell viability relative to DMSO control (MTS) (fraction of DMSO control); higher = more viable cells / less growth inhibition; details: 10 µM; 48 h
Method in brief: (§1)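 A 367-compound […] library was tested at a final concentration of 10 µM on TOV-21G and ES2 clear cell carcinoma cells (5000 cells per well, 96-well plates, pre-grown 24 h), with control wells receiving vehicle only. Following 48 h of exposure, CellTiter 96 AQueous One Solution was used as the manufacturer directs. This MTS assay gives cell viability as a fraction of the vehicle control.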

TOV-21G = experiment: as above; details: 10 µM; 48 h
Method in brief: as §1

In the case of Nc1ncn([C@@H]2O[C@H](CO)[C@@H](O)[C@H]2O)c(=O)n1 [Azacytidine], the cell viability (ES2) is reported as 0.664 and the cell viability (TOV-21G) is reported as 0.779.
In the case of CCOC(=O)C(C)(C)Oc1ccc(Cl)cc1 [Clofibrate], the cell viability (ES2) is reported as 1.35 and the cell viability (TOV-21G) is reported as 1.03.
Work on O=Nc1c(-c2c(O)[nH]c3cc(Br)ccc23)[nH]c2ccccc12 [GSK-3 inhibitor IX] yielded a cell viability (ES2) of 0.643 and a cell viability (TOV-21G) of 0.36.
Work on Oc1ccc(-c2nc(-c3ccc(F)cc3)c(-c3ccncc3)[nH]2)cc1 yielded a cell viability (ES2) of 0.468 and a cell viability (TOV-21G) of 0.806.
Work on COc1ccc(Cl)cc1C(=O)NCCc1ccc(S(=O)(=O)NC(=O)NC2CCCCC2)cc1 [Glibenclamide] yielded a cell viability (ES2) of 0.829 and a cell viability (TOV-21G) of 0.958.
With C[C@]1(c2nc3c(C(N)=O)cccc3[nH]2)CCCN1 [ABT-888 (Veliparib)] the cell viability (ES2) was 0.897 and the cell viability (TOV-21G) was 0.892.
Molecule CCCCOc1cc(CC2CNC(=O)N2)ccc1OC (stereo not given) has a cell viability (ES2) of 0.901 and a cell viability (TOV-21G) of 0.999.
COc1cccc2c1C(=O)c1c(O)c3c(c(O)c1C2=O)C[C@@](O)(C(=O)CO)C[C@@H]3O[C@H]1C[C@H](N)[C@H](O)[C@H](C)O1 [Doxorubicin, HCl] showed a cell viability (ES2) of 0.312 and a cell viability (TOV-21G) of 0.403.
Clc1ccccc1CNCC1CCC(CNCc2ccccc2Cl)CC1 (stereo not given) gave a cell viability (ES2) of 0.789 and a cell viability (TOV-21G) of 1.03.
Molecule O=[N+]([O-])c1ccc(-c2nc(-c3ccc(F)cc3)c(-c3ccncc3)[nH]2)cc1 has a cell viability (ES2) of 0.835 and a cell viability (TOV-21G) of 0.976.
CN(C)CC[C@H](CSc1ccccc1)Nc1ccc(S(=O)(=O)NC(=O)c2ccc(N3CCN(Cc4ccccc4-c4ccc(Cl)cc4)CC3)cc2)cc1[N+](=O)[O-] showed a cell viability (ES2) of 0.713 and a cell viability (TOV-21G) of 0.358.
Work on NC(=O)c1ccccc1 [Benzamide] yielded a cell viability (ES2) of 0.902 and a cell viability (TOV-21G) of 0.989.
CC(C)C[C@H](NC(=O)[C@@H](O)[C@H](N)Cc1ccccc1)C(=O)O [Bestatin] was tested, and the cell viability (ES2) was 0.885 and the cell viability (TOV-21G) was 1.13.
CSCC[C@H](NC(=O)c1ccc(NC[C@@H](N)CS)cc1-c1ccccc1)C(=O)O gave a cell viability (ES2) of 1.55 and a cell viability (TOV-21G) of 1.
C/C=C/C=C\C=C/C(O)C(C)C(CCC(C)C1OC(=O)C=CC1C)OP(=O)(O)O (stereo not given) [Cytostatin] gave a cell viability (ES2) of 0.34 and a cell viability (TOV-21G) of 0.344.
Work on Cn1c(=O)c2nc[nH]c2n(C)c1=O [Theophylline] yielded a cell viability (ES2) of 0.452 and a cell viability (TOV-21G) of 0.772.
For Oc1nc(-c2ccc(C(F)(F)F)cc2)nc2c1CSCC2, the cell viability (ES2) was 0.961 and the cell viability (TOV-21G) was 1.1.
Molecule CCCCN1C(=O)C2Cc3c([nH]c4ccccc34)C(c3cccc(O)c3)N2C1=O (stereo not given) has a cell viability (ES2) of 0.368 and a cell viability (TOV-21G) of 0.46.
With CO[C@@H]1[C@H](OC(=O)/C=C/C=C/C=C/C=C/C(=O)O)CC[C@]2(CO2)[C@H]1[C@@]1(C)O[C@@H]1CC=C(C)C [Fumagillin] the cell viability (ES2) was 0.91 and the cell viability (TOV-21G) was 0.991.
Molecule N=C(N)NC(=O)c1nc(Cl)c(N)nc1N [Amiloride] has a cell viability (ES2) of 1.16 and a cell viability (TOV-21G) of 1.24.
With NC(=O)c1ccc2nc(-c3ccc(Oc4ccc(Cl)cc4)cc3)[nH]c2c1 [Chk2 inhibitor II] the cell viability (ES2) was 1.23 and the cell viability (TOV-21G) was 1.1.
COc1ccc(Cn2ccc3ccc(C(=O)NO)cc32)cc1 gave a cell viability (ES2) of 0.928 and a cell viability (TOV-21G) of 0.919.
Work on N#C/C(=C(/N)Sc1ccccc1N)c1cccc(C(O)c2ccncc2)c1 (stereo not given) [MEK inhibitor I] yielded a cell viability (ES2) of 0.866 and a cell viability (TOV-21G) of 0.898.
In the case of CNC(=O)c1ccccc1Sc1ccc2c(/C=C/c3ccccn3)n[nH]c2c1 [Axitinib], the cell viability (ES2) is reported as 0.917 and the cell viability (TOV-21G) is reported as 0.841.
Molecule O=C(NCc1ccccc1)c1csc(Nc2ccncn2)n1 [Thiazovivin] has a cell viability (ES2) of 0.941 and a cell viability (TOV-21G) of 1.04.
For CC(C)CC(NC(=O)CNC(=O)OCc1ccccc1)C(=O)NC(Cc1ccccc1)C(=O)CCl (stereo not given), the cell viability (ES2) was 0.398 and the cell viability (TOV-21G) was 0.479.
CCN(CC)CCNC(=O)c1c(C)[nH]c(/C=C2\C(=O)Nc3ccc(F)cc32)c1C [sunitinib malate] was tested, and the cell viability (ES2) was 0.439 and the cell viability (TOV-21G) was 0.555.
C[C@@H]1C[C@H]2O[C@@H]2/C=C\C=C\C(=O)Cc2c(Cl)c(O)cc(O)c2C(=O)O1 [radicicol] gave a cell viability (ES2) of 0.409 and a cell viability (TOV-21G) of 0.342.
In the case of O=CN1CCN(c2ccc(/C=C3\C(=O)Nc4ccccc43)cc2)CC1, the cell viability (ES2) is reported as 1.13 and the cell viability (TOV-21G) is reported as 1.2.
With Cc1cc(Nc2cc(N3CCN(C)CC3)nc(/C=C/c3ccccc3)n2)n[nH]1 the cell viability (ES2) was 0.534 and the cell viability (TOV-21G) was 0.289.
Cc1cc(C=C2C(=O)C=CC2=O)cc(C)c1O gave a cell viability (ES2) of 0.801 and a cell viability (TOV-21G) of 1.21.
CC[C@H](C)C(=O)O[C@H]1C[C@@H](C)C=C2C=C[C@H](C)[C@H](CC[C@@H]3C[C@@H](O)CC(=O)O3)[C@H]21 [Lovastatin] gave a cell viability (ES2) of 0.595 and a cell viability (TOV-21G) of 0.792.
With O=C(O)c1cc(NCc2cc(O)ccc2O)ccc1O [Lavendustin C] the cell viability (ES2) was 1.36 and the cell viability (TOV-21G) was 1.17.
In the case of Cn1cnc2c(NCc3ccccc3)nc(NCCO)nc21 [Olomoucine], the cell viability (ES2) is reported as 1.25 ± 0.25 and the cell viability (TOV-21G) is reported as 1.27 ± 0.17.
In the case of COCC[n+]1c2c(n(Cc3cnccn3)c1C)C(=O)c1ccccc1C2=O, the cell viability (ES2) is reported as 0.242 and the cell viability (TOV-21G) is reported as 0.291.
Fc1ccc(Cl)cc1-c1nc(Nc2ccncc2)c2nccnc2n1 was tested, and the cell viability (ES2) was 0.645 and the cell viability (TOV-21G) was 1.08.
Work on O=c1c2ccccc2[nH]c(=S)n1CCN1CCC(=C(c2ccc(F)cc2)c2ccc(F)cc2)CC1 [Diacylglycerol kinase inhibitor II] yielded a cell viability (ES2) of 1.09 and a cell viability (TOV-21G) of 1.13.
Molecule CC[n+]1c(/C=C/N(C)c2ccccc2)n(-c2ccccc2)c2ccc(-c3nc4ccccc4s3)cc21 [Akt Inhibitor IV] has a cell viability (ES2) of 0.308 and a cell viability (TOV-21G) of 0.218.
CCN(CC)CCCCNc1ncc2cc(-c3cc(OC)cc(OC)c3)c(NC(=O)NC(C)(C)C)nc2n1 gave a cell viability (ES2) of 0.366 and a cell viability (TOV-21G) of 0.915.
Work on O=C(CCCCCCC(=O)Nc1ccccc1)NO [vorinostat] yielded a cell viability (ES2) of 0.38 and a cell viability (TOV-21G) of 0.388.
In the case of c1cc(CN2CCCNCCNCCCNCC2)ccc1CN1CCCNCCNCCCNCC1 [AMD3100 octahydrochloride], the cell viability (ES2) is reported as 1.4 and the cell viability (TOV-21G) is reported as 1.38.
CC(C)C[C@@H](C=O)NC(=O)[C@H](CC(C)C)NC(=O)[C@H](CC(C)C)NC(=O)OCc1ccccc1 showed a cell viability (ES2) of 0.298 and a cell viability (TOV-21G) of 0.255.
CS(=O)(=O)CCNCc1ccc(-c2ccc3ncnc(Nc4ccc(OCc5cccc(F)c5)c(Cl)c4)c3c2)o1 [lapatinib] showed a cell viability (ES2) of 0.482 and a cell viability (TOV-21G) of 4.68.
Molecule NC1=N/C(=C2/CCNC(=O)c3[nH]ccc32)C(=O)N1 [Debromohymenialdisine (DBH)] has a cell viability (ES2) of 1.25 and a cell viability (TOV-21G) of 1.12.
For NCC(=O)Nc1ccc(-n2nc(C(F)(F)F)cc2-c2ccc3c(ccc4ccccc43)c2)cc1, the cell viability (ES2) was 1.04 and the cell viability (TOV-21G) was 1.21.

— the supplement of paper PMC12669797
